Assay outcomes (PubChem BioAssay)
The entries come from a sample that favours hits as a whole.
SF1 inhibitor – blocks the human nuclear receptor SF-1; Q13285; CHO-K1 Gal4-SF-1 LBD luciferase reporter; inhibition, % at 10 µM; actives 0.55% (n = 65,000); AID 525;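 active means inhibition above the mean inhibition of all tested compounds plus 3 SD, cut at about 48% in these data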;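 further: 0% = SF-1 transfected cells with DMSO and 100% = mock-transfected cells lacking SF-1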
Target sequence (Q13285 whole entry, looked up, the tested form may be a part): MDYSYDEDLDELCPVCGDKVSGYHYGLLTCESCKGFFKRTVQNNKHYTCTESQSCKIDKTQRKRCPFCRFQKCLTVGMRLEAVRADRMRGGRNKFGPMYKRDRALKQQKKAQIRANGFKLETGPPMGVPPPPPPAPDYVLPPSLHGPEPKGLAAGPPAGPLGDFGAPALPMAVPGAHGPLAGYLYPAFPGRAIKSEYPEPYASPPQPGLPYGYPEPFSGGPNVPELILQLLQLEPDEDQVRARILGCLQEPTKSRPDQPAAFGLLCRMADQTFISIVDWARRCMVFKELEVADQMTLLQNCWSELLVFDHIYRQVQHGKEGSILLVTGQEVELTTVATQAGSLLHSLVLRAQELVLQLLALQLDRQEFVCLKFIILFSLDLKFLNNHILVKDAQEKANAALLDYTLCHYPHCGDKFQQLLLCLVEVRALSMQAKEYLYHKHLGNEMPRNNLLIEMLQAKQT
Active calls of the source: *.

SMILES | SF1 inhibitor
O=C(Nc1ccc(SC(F)F)cc1)c1ccc2nccnc2c1 | 18
CC(=O)Nc1cccc(NC(=O)c2cc3ccccc3o2)c1 | -87
CCCc1nc(-c2ccc(-c3ccc(F)cc3)cc2)no1 | -53
O=C(COc1ccc(-c2nnco2)cc1)NC1CCCc2ccccc21 (stereo not given) | -3
COc1ccc(CCCc2nnc(SCC(=O)Nc3nccs3)n2C)cc1C | -1
Cc1cccc(-n2ncc3c(N(C)Cc4ccccc4)ncnc32)c1 | -64
Cc1cccc(NC(=O)c2cc3ccccc3c(=O)o2)n1 | -65
CN(C)CCCOC(=O)c1ccc(Br)cc1 | 4
CC(NC(=O)c1cc2ccccc2o1)c1cccs1 (stereo not given) | -11
Cc1cccc(CN2CCC(CNC(=O)C3CCCN(S(=O)(=O)c4cnc[nH]4)C3)CC2)c1 (stereo not given) | -3
COc1ccc(-n2nc(C(=O)NCC(=O)N3CCN(c4ccccn4)CC3)c3ccccc3c2=O)cc1 | -60
CCOC(=O)C1CCN(C(=O)CN(c2cccc(OC)c2)S(=O)(=O)c2ccccc2)CC1 | -1
COc1ccc(-n2nc3cc(C)c(N)c(Br)c3n2)cc1 | -64
CCOc1ccccc1NC(=O)c1cccc(NC(=O)c2ccco2)c1 | 1
O=C(NCCc1ccccc1)c1cc(-c2ccc3c(c2)OCO3)on1 | -8
COCCNc1ncnc2c1cnn2-c1ccc(Cl)cc1 | -68
COc1ccc(Cn2c(C3CC3)nc3ccc(NC(=O)c4ccco4)cc3c2=O)cc1 | -59
CN=c1scc(C)n1/N=C/c1ccc(O)cc1O | 52*
COc1ccc(S(=O)(=O)N(Cc2ccccc2)Cc2nc3ccccc3c(=O)[nH]2)cc1 | 12
Cc1cc(C(=O)CSc2nc3ccccc3o2)c(C)n1C1CC1 | -61
Cn1cnnc1SCc1ccc(-c2ccc(Br)cc2)o1 | 5
COC(=O)c1ccc(=O)n(-c2ccc(OC)cc2)c1 | 16
c1csc(-c2ccc3ccccc3n2)c1 | -79
O=C(CN1C(=O)CCSc2ccccc21)Nc1cccc(F)c1 | 0
COCc1cc(CN2CCCC2)c(O)c2ncccc12 | 50*
SMILES | SF1 inhibitor
COc1ccc(-c2cc(C(=O)N3CCCCC3)no2)cc1OC | -77
Cc1ccc(-c2nc(-c3ccccn3)no2)cc1Cl | 86*
COc1cccc(NC(=O)N2CCC(N3CCCCC3)CC2)c1 | 21
Cc1ccccc1OC(=O)CCC(=O)OCCCC(F)(F)C(F)(F)F | -3
O=C(CC(=O)c1ccccc1)Nc1ccc2c(c1)OCCO2 | -61
C/C(NCc1cccnc1)=C(\C#N)C(=O)NCc1ccccc1 | 5
CCOC(=O)c1sc(NC(=O)C2CC2)nc1C | -8
O=C(Nc1nc(-c2ccccn2)cs1)c1ccc(Cl)s1 | 95*
CN(C)c1ccc(NC(=S)c2ccccn2)cc1 | 86*
CCc1ccc2nc(NC(=O)c3cc(C)on3)sc2c1 | -117
O=c1nc(N2CCOCC2)ccn1Cc1ccc(Br)cc1 | 7
CC(C)CCNC(=O)CN(CCN1CCOCC1)C(=O)Cn1nnc(-c2ccc(F)cc2)n1 | -12
Cc1ccc(O)c(C(=O)c2cnc3c(c2)CN(CCC(C)C)C(=O)N3)c1 | -18
COc1ccc(CCNC(=O)CN2CCCc3ccccc32)cc1OC | -17
CCOc1ccc(N2C(=O)c3cccnc3C2Nc2ccc(C)cc2)cc1 (stereo not given) | 0
c1ccc(-c2noc(-c3cccc4ccccc34)n2)cc1 | -65
CC(=O)OC1CC2(C)C(=O)CCC2C2CCc3cc(O)ccc3C12 (stereo not given) | 8
O[C@@H]1C2CCCC1[C@]1(O)CCCCC1C2 (stereo not given in full) | 12
CCOC(=O)Cn1c(=O)c2c(nc(Br)n2Cc2ccc(Cl)cc2)n(C)c1=O | 0
O=C(Nc1ccc2sccc2c1)c1ccc(Cl)s1 | -60
CN(C)CCOC(=O)C1(c2ccccc2)CCOCC1 | -24
Cc1ccc(-c2nc(-c3ccccc3)no2)c(Cl)c1 | 70*
COCCOC(=O)C1=C(C)N=C2SCCC(=O)N2C1c1ccc(C(=O)OC)cc1 (stereo not given) | 8
Cc1csc(NC(=O)Cc2nn(C)c(=O)c3ccccc23)n1 | 54*
O=C(OC(C(=O)NCc1cccs1)c1ccccc1Cl)c1ccco1 (stereo not given) | 10
SMILES | SF1 inhibitor
Cc1[nH]c2ccc(-c3nnc(SCC(=O)NCc4ccco4)n3Cc3ccccc3)cc2c1C | 1
O=S(=O)(Nc1cccc2ncccc12)c1cccs1 | 96*
c1ccn2c(SCc3cn4ccsc4n3)nnc2c1 | -71
CC1Cc2ccccc2N1C(=O)CCNS(=O)(=O)c1cccc2nsnc12 (stereo not given) | 7
COCCNC(=O)c1c[nH]c2ccc(OC)cc2c1=O | -9
FC(F)(F)c1ccc(N2CCN(c3cc(-c4ccccc4)nc4ncnn34)CC2)nc1 | 71*
